An excerpt weighted towards active compounds, which were near 2.1% of everything screened.
GalR3 antagonist = antagonists of human GalR3; O60755; HEK293 GalR3-CNG cAMP membrane potential fluorescence; galR3 body fused to GalR1 C-terminus; inhibition, % at 3 µM; 0.44% of 360,000 active;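 active = inhibition above the screen-wide average plus 3 SD, cut at about 13% in these data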;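 note: forskolin and galanin both at EC90 stimulate the cells; cAMP rise reported by CNG channel membrane potential dye signal; 0% = forskolin plus galanin with DMSO and 100% = forskolin alone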
Target sequence (O60755 1-299 limits assumed): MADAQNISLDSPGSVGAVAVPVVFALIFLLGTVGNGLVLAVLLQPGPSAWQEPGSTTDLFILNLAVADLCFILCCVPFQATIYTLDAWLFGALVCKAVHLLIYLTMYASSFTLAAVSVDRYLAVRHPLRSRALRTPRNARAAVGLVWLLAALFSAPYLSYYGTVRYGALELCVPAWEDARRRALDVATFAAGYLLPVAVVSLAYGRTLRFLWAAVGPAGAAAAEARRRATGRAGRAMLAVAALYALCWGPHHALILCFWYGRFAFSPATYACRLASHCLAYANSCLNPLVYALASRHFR
NR2F2 inh = blocks human COUP-TFII nuclear receptor. HEK293T NGFI-A luciferase reporter, luminescence. AID 686940. 0.7% of 370,000 active. inhibition, % at 8.6 µM. P24468;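 active = inhibition above a per-plate cutoff, mean inhibition of test wells between control levels plus 3 SD, cut at about 38% in these data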;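 note: cells cotransfected with COUP-TFII expression vector driving the NGFI-A reporter; 0% = median of COUP-TF2 test wells and 100% = reporter-only cells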
aDG glyco up = increases alpha dystroglycan glycosylation. Pro5-aDG cells, alpha-DG glycosylation AlphaScreen (IIH6); 0% Pro5, 100% B10-LARGE cell signal. activation, % at 10 µM. 0.22% of 360,000 active. AID 624168;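 active = activation of at least 8% versus controls, or a plate z-score of at least 8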;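 note: Pro5 are CHO cells carrying HIG-tagged alpha-DG that lacks glycosylation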
Gli-Sufu block = antagonists of Gli-Sufu signaling; Sufu-KO-LIGHT fibroblasts, Gli luciferase reporter luminescence; inhibition, % at 5 µM; 0.74% of 340,000 active;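 active = inhibition above about 55%, limit read from the data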;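 note: 0% = DMSO-treated cells and 100% = wells with medium but no cells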
Env fusion inh = inhibitors of HIV Env-mediated cell fusion; HeLa-JRFL Env/CEM21 cell fusion, luciferase; inhibition, % at 12.3 µM; 1.1% of 360,000 active; AID 651610;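 active = mean replicate inhibition score of at least 50 and every replicate individually at or above 50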;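 note: 0% = plate neutral controls and 100% = maraviroc near 300 nM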
* hit, by the source's call; ? = inconclusive; . = not tested or not shown; ! = a repeat was not active; [ ] = dose if it differs, or a comment.

SMILES	GalR3 antagonist	NR2F2 inh	aDG glyco up	Gli-Sufu block	Env fusion inh
CC12CCC(=O)N1C(C(=O)Nc1nc3ccc(S(C)(=O)=O)cc3s1)CS2 (stereo not given)	0	-8	0	4	55*
Cc1cccc(COCC(CC(C)C)N2CCN(C(=O)c3ccc(C(F)(F)F)cc3)CCC2=O)c1 (stereo not given)	-5	0	1	6	83*
CCCCn1c(SCC(=O)Nc2cc(C)on2)nc2cc(S(N)(=O)=O)ccc21	-2	6	0	-17	5
C[C@H]1CCCCO[C@@H](CN(C)Cc2ccccc2)[C@@H](C)CN([C@@H](C)CO)C(=O)c2cc(NC(=O)Nc3ccc4c(c3)OCO4)ccc2O1	.	.	.	.	57*[16.7 µM]
COC(=O)c1cn(NC(=O)c2cc([N+](=O)[O-])ccc2F)c(=O)c2ccccc12	-3	28	-1	24	57*
O=C(O)c1ccc(N/N=C/c2c[nH]c3ccccc23)cc1	-6	33	0	31	59*
CCCCN(C)c1c(C)nc2ccc(C(=O)N(CC)CCN(C)C)cn12	-3	8	0	.	63*
Cc1ccc(-n2cc(CNCCc3ncc(C)[nH]3)c(-c3ccc(F)cc3)n2)cc1	-5	-23	11*	9	-39
COc1ccc(C(=O)Nc2ccc(-c3ccc(C)o3)cc2)cc1S(=O)(=O)N1CCOCC1	94*	75*	2	12	63*
CC(=O)n1cc([C@H]2C=C(C(=O)N3CCCCCCC3)O[C@@H](OCCCCO)C2)c2ccccc21	.	.	.	.	7[16.7 µM]
CNC[C@H]1Oc2ncc(-c3ccc(C)cc3)cc2C(=O)N([C@@H](C)CO)C[C@H]1C	.	.	.	.	-48[16.7 µM]
COCC(=O)N1C[C@H](C)[C@@H](OC)CN(C)C(=O)c2ccc(NS(C)(=O)=O)cc2OC[C@@H]1C	.	.	.	.	10[16.7 µM]
NCC(O)COCCC12CC3CC(CC(C3)C1)C2 (stereo not given)	-9	9	0	0	-8
C[C@@H]1CN([C@H](C)CO)C(=O)c2cc(-c3ccccc3)cnc2O[C@@H]1CN(C)C(=O)c1ccccc1F	.	.	.	.	-4[16.7 µM]
CCCCNC(=O)O[C@H]1C[C@@H]2CCN3C(=O)CCC[C@H]([C@H]1Cc1ccccc1)[C@H]23	-6	-6	0	-9	56*
O=C(C[C@@H]1C=C[C@@H](NC(=O)Cc2ccccn2)[C@H](CO)O1)NCCc1ccncc1	.	.	.	.	1[16.7 µM]
CO[C@H]1CN(C)C(=O)c2cc(NC(=O)C3CCCCC3)ccc2OC[C@H](C)N(Cc2nccs2)C[C@@H]1C	.	.	.	.	-14[16.7 µM]
Cc1ccc(S(=O)(=O)N(C)C[C@@H]2Oc3ncc(-c4ccncc4)cc3C(=O)N([C@@H](C)CO)C[C@@H]2C)cc1	.	.	.	.	7[16.7 µM]
O=C(NC[C@H]1CC[C@@H]2[C@@H](CN2Cc2cc(-c3ccccc3)on2)O1)c1ccc2c(c1)OCO2	.	.	.	.	-57[16.7 µM]
COc1ccc(-c2cnc3c(c2)C(=O)N([C@H](C)CO)C[C@H](C)[C@@H](CN(C)S(C)(=O)=O)O3)cc1	.	.	.	.	-26[16.7 µM]
COc1ccc(CCN2C(=O)c3[nH]nc(-c4ccccc4O)c3C2c2ccccc2)cc1OC (stereo not given)	-3	26	0	7	147*
C[C@H]1CN([C@@H](C)CO)C(=O)c2c(c3ccccc3n2C)-c2ccccc2CO[C@H]1CN(C)C(=O)Cc1ccccc1	.	.	.	.	57*[16.7 µM]
COc1cc(CN2CC(=O)N(c3ccccc3Cl)C2=S)cc(OC)c1OC	-9	12	0	62*	14
O=[N+]([O-])c1ccc(N2CCN(Cc3cccc([N+](=O)[O-])c3)CC2)cc1	-11	18	0	34	29
C[C@@H]1CN([C@@H](C)CO)C(=O)c2cc(NC(=O)c3ccccc3)ccc2O[C@@H](C)CCCCO[C@H]1CN(C)C(=O)Nc1cccc2ccccc12	.	.	.	.	60*[16.7 µM]
SMILES	GalR3 antagonist	NR2F2 inh	aDG glyco up	Gli-Sufu block	Env fusion inh
CCCCNC(=O)C[C@@H]1C[C@@]2(C(=O)OC)CCCCC=C2N(Cc2ccco2)C1=O	0	1	1	.	-10
CCCNC(=O)[C@H]1[C@H](CO)[C@H]2Cn3c(ccc(-c4cccnc4)c3=O)[C@H]2N1C(=O)c1ccccc1F	.	.	.	.	5[16.7 µM]
CS(=O)(=O)N(Cc1ccc(Cl)cc1)c1ccc(C(=O)NCCSc2ccccn2)cc1	-4	5	0	-1	85*
COc1ccc(NC(=O)N(C)C[C@@H]2OCCCC[C@@H](C)Oc3ccc(NC(=O)NC(C)C)cc3C(=O)N([C@@H](C)CO)C[C@H]2C)cc1	.	.	.	.	21[16.7 µM]
COc1ccc(-c2cccc(-c3cc(=O)oc4cc(OC)cc(OC)c34)c2)cc1	6	-14	0	40	-29
CSc1ncnc2c1ncn2CCCN[C@H](C)c1cccc2ccccc12	-6	3	0	.	58*
CO[C@H]1CN(C)C(=O)c2cc(NC(C)=O)ccc2OC[C@@H](C)N(Cc2nccs2)C[C@H]1C	.	.	.	.	70*[16.7 µM]
CC(=O)C1=C(C)NC(=S)NC1c1ccccc1 (stereo not given)	4	-2	.	.	74*
CCCC(=O)Nc1ccc2c(c1)C(=O)N(C)C[C@H](OC)[C@H](C)CN(CC1CCCC1)[C@@H](C)CO2	.	.	.	.	12[16.7 µM]
COc1ccc(C2=Nn3c(nnc3-c3ccccc3OC)SC2)cc1OC1CCOC1 (stereo not given)	-1	-108	0	42	-242
O=C(N/N=C\c1ccc(-c2ccccc2[N+](=O)[O-])o1)C1COc2ccccc2O1 (stereo not given)	-5	10	0	4	-51
COc1ccc2c(c1)[C@@H](NC(=O)C(F)(F)F)[C@@H]1CCCC[C@]21c1ccccc1	-7	12	.	.	-41
CC(=O)Oc1c(C)cc(Cl)cc1C(=O)Nc1ccc([N+](=O)[O-])cc1Cl	6	1	-1	73*	?
Cc1ccc(S(=O)(=O)N(C)C[C@H]2Oc3c(NC(=O)C4CCCCC4)cccc3C(=O)N([C@@H](C)CO)C[C@@H]2C)cc1	.	.	.	.	19[16.7 µM]
O=C(Nc1cc(C(F)(F)F)ccc1N1CCCCC1)c1cccc([N+](=O)[O-])c1	-3	8	0	-6	98*
CCOC(=O)C(c1ccccc1)C(Nc1cc(C(F)(F)F)cc(C(F)(F)F)c1)c1ccccn1 (stereo not given)	-4	-3	0	10	67*
Cc1ccc(N2C(=O)N3[C@H](c4ccc(F)cc4)[C@@H]4C(=O)N(C5CCCCC5)C(=O)[C@@H]4[C@]3(Cc3ccccc3)C2=O)cc1	-5	10	0	7	56*
Cc1ccccc1S(=O)(=O)NCC[C@@H]1CC[C@@H](NC(=O)C2CCCC2)[C@H](CO)O1	.	.	.	.	-6[16.7 µM]
O=C(O)C[C@@H]1CC[C@@H](NC(=O)Nc2cc(F)ccc2F)[C@H](CO)O1	.	.	.	.	-298[16.7 µM]
CCc1cc2c(COC(=O)c3cc(S(=O)(=O)N4CCOCC4)ccc3F)cc(=O)oc2cc1O	19*	17	0	9	.
CC(=O)N(C)C[C@@H]1Oc2ncc(C#Cc3cccc(F)c3)cc2C(=O)N([C@H](C)CO)C[C@@H]1C	.	.	.	.	11[16.7 µM]
Fc1ccc(Cn2nnnc2C(c2ccc(Cl)cc2)N2CCSCC2)cc1 (stereo not given)	-6	-15	0	9	52*
O=C(CSc1nc2ccccc2c(=O)n1-c1ccccc1)N1CCC1	-9	10	0	1	15

Bioassay records: PubChem BioAssay, several laboratories
